Compound activity deposited in PubChem BioAssay by National Center for Advancing Translational Sciences (NCATS).
D1 antagonist = Antagonist of Human D 1 Dopamine Receptor: qHTS. HEK293 TREx D1 cells, calcium flux, dopamine EC80; stronger effect = lower value. activity change, negative = inhibition, % at 10 µM. 360,000 compounds, 3.2% hits; in the data active = activity change below about -30%; note: % is set by controls: 0 for no effect and ±100 for the full control effect
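Tetracycline-induced HEK293 T-REx cells with force-coupled D1 receptor were loaded with a no-wash calcium dye. Compound was added after a 10 s baseline and read kinetically for 180 s; EC80 dopamine was then added and calcium flux followed another 180 s.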
D1 agonist = Allosteric Agonists of the Human D1 Dopamine Receptor: qHTS; activation, % at 2 µM; HEK293 T-REx D1 cells, calcium flux, agonist mode; AID 504660, 2011; 360,000 compounds, 1% hits; D(1A) dopamine receptor (Homo sapiens), P21728; note: 0% is about no effect
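Agonism was scored from calcium flux recorded over 180 s (1 read/s) after pintool compound addition, following a 10-cycle baseline. Cells were inducible force-coupled HEK293 TREx D1, plated overnight at 30 C and loaded with no-wash calcium dye.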
D1 PAM = Potentiators of Human D1 Dopamine Receptor: qHTS | 360,000 compounds, 0.036% hits | HEK293 TREx D1 cells, calcium flux, dopamine EC20 potentiation | D(1A) dopamine receptor (Homo sapiens), P21728 | AID 504651, 2011 | potentiation, % at 10 µM; in the data active = potentiation above about 30%; note: 0% is about no effect
GRP78 ERSR act = qHTS for Inducers of the Endoplasmic Reticulum Stress Response (ERSR) in Human Glioma: qHTS; Potency, µM, without a hit: top-dose activation, usual class: activators; U87-MG GRP78 promoter luciferase reporter, 16 h; 420,000 compounds, 0.02% hits; active = well fitted activation curve with a large enough effect; note: potency is the fitted concentration of half-maximal effect; series mostly up to about 76 µM; % of control where 0% means no effect; nearly all actives have a fitted effect of over 35% in size
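Stably transfected U87-MG human glioma cells carrying a GRP78-based luminescent sensor were seeded at 1000 cells/well, pin-dosed with compounds and incubated 16 h. Luciferase reagent was then added, and end-point luminescence was read after 10 min at room temperature.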
TRHR enhancer = qHTS for Small Molecule Agonists and Allosteric Enhancers of Human TRH Receptor: Primary Screen for Enhancers. 360,000 compounds, 0.66% hits. enhancement, % at 2 µM. TRHR cells, fluo-8 calcium fluorescence, EC20 TRH enhancement; in the data active = enhancement above about 30%; note: 0% is about no effect
Target sequence (P34981 whole entry, looked up): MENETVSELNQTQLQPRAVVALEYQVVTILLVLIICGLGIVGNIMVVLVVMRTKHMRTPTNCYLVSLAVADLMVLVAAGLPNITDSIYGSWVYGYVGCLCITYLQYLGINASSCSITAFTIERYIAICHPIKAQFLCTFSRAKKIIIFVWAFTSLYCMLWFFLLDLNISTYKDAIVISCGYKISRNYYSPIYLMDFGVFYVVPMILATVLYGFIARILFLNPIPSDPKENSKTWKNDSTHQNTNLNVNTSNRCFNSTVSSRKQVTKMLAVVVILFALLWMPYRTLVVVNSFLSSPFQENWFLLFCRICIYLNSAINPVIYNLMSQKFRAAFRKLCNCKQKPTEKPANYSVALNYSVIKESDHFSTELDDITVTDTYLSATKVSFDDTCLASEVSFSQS
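TRHR-expressing cells loaded with fluo-8 calcium dye were read kinetically (ex 480/em 530) during compound addition, then stimulated with an EC20 of TRH (10 nM final). Enhancement of the Gq-mediated intracellular calcium response was scored.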
TRHR ag = qHTS for Small Molecule Agonists and Allosteric Enhancers of Human TRH Receptor: Primary Screen for Agonists; AID 493084, 2011; TRHR cells, calcium flux fluo-8, FDSS agonist mode; Thyrotropin-releasing hormone receptor (Homo sapiens), P34981; activation, % at 2 µM; 360,000 compounds, 0.18% hits; note: 0% is about no effect
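Fluo-8-loaded TRHR cells; 10 s baseline, compound added, kinetic Ca2+ fluorescence read 1/s, agonist mode.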
An asterisk follows results filed as active; x = no result given; ! = repeats disagree. This is a sample that favours compounds with a hit; in the whole collection about 4% have one here. Cut-off read from the data, not from the text of the source, unless noted: active = activation above about 30%; inactive = the rest.

SMILES	D1 antagonist	D1 agonist	D1 PAM	GRP78 ERSR act	TRHR enhancer	TRHR ag
Cc1cc2c(s1)c1cnn(Cc3c(F)ccc(C)c3F)c(=O)c1n2C	-24	0	12	x	4	0
Cc1nc(N2CCOCC2)c2c(C(=O)N(C)c3ccccc3)c(C)oc2n1	1	1	-5	-2%	7	1
COc1ccccc1Nc1cc(C(=O)N2CCc3ccccc3C2)c2ccccc2n1	5	1	-4	x	-1	0
CCCc1cc(N2CCN(c3ccccc3)CC2)n2cnnc2n1	3	3	-2	-5%	-3	-2
Cc1cccc(C)c1NC(=O)N1CC=CCC1	0	2	4	-3%	-5	0
CN1CCN(S(=O)(=O)c2ccc(NCc3ccc4c(c3)OCO4)nc2)CC1	-33*	0	-5	0%	-1	0
O=C(Nc1cccs1)Nc1ccc(Br)cc1F	-32*	17	1	-1%	21	-1
C=CCNC(=S)NNC(=O)c1cc(O)ccc1O	-16	-1	-3	2%	-1	0
Cc1ccc(/C=N/NC(=O)C(=O)N/N=C/c2ccc(C)o2)o1	-31*	-1	-2	-6%	1	-2
Cc1ccccc1NS(=O)(=O)c1ccc2[nH]cc(C(=O)NC3CCCCC3)c(=O)c2c1	-43*	3	-8	-1%	-4	0
CSc1nnc(C)c(/C=C/Nc2ccc(C)cc2)n1	-5	46*	-2	-4%	0	29
Cc1ccc(NC(=O)CN(C)C(=O)c2ccc(C(F)(F)F)cc2)cc1	-32*	-1	-1	8%	3	0
COc1cccc(NC(=O)CC2Oc3ccccc3NC2=O)c1 (stereo unspecified)	-3	0	-2	-2%	9	1
Cc1c(Cl)cccc1NC(=O)CSc1ncnc2c1cnn2CCO	-16	8	-4	-4%	-1	0
CC12C=C(/C=C/C=C/c3ccco3)C(C)(C1)C(/C=C/c1ccco1)CC2=O (stereo unspecified)	x	x	x	-4%	x	x
c1ccc2c(c1)CCCN2	x	x	x	1%	x	x
CC(=O)OCC(=O)[C@@]1(O)[C@H](C)C[C@H]2C3C[C@H](F)C4=CC(=O)C=CC4(C)C3[C@@H](O)CC21C (stereo partly specified)	x	x	x	-2%	x	x
O=C(C[n+]1cccc(Br)c1)c1ccc(Br)cc1	x	x	x	-2%	x	x
CC(=O)N1CC(C)Sc2ccc(S(=O)(=O)NCc3ccc(F)cc3)cc21 (stereo unspecified)	-37*	11	-2	1%	2	0
Cc1nn(-c2ccccc2)c2c1N(CCCC(=O)NCc1ccc(Cl)cc1)C(=O)CS2	-48*	1	-4	-3%	2	0
CCSC1=NCCN1S(=O)(=O)c1ccc2ccccc2c1	-31*	1	-3	-5%	-7	-1
N#Cc1nc(NC2CCCC2)c2ncn(-c3cc(F)cc(F)c3)c2n1	5	0	-2	x	-3	1
Cc1ccc(C)n1-c1ncn[nH]1	-4	3	-12	2%	30*	0
CCC(=O)CC	x	x	x	-5%	x	x
CCN1CCc2c(sc(NC(=O)c3ccc(S(=O)(=O)N(CC)c4ccccc4)cc3)c2C(N)=O)C1	-20	148*	-4	-11%	15	74*
SMILES	D1 antagonist	D1 agonist	D1 PAM	GRP78 ERSR act	TRHR enhancer	TRHR ag
COc1cccc(NC(=O)Cn2c(=O)n(CCCCC(=O)NCCc3ccccc3)c(=O)c3ccccc32)c1	-44*	0	2	-3%	-26	-1
Cc1ccccc1OCC(O)Cn1c(=N)n(CCN2CCOCC2)c2ccccc21 (stereo unspecified)	-35*!	5	-6	-3%	2	0
Cc1cc(S(=O)(=O)Nc2ccc3oc4c(c3c2)CCCC4)ccc1Cl	-12	7	2	-10%	3	-1
O=C(Nc1cccc(S(=O)(=O)N2CCCCC2)c1)c1ccccc1NS(=O)(=O)c1ccc(F)cc1	-52*	41*	-8	-1%	-8	0
Cc1oc(-c2ccccc2F)nc1CS(=O)(=O)CC(=O)NCCCc1ccccc1	12	-2	-3	-2%	-4	0
O=C(NNC(=O)C1CCCC1)c1ccccc1F	-13	1	-6	4%	35*	-1
COc1nc(-c2ccccc2)ccc1-c1noc(-c2ccccc2)n1	-11	6	0	1%	8	1
C[C@H]1CN(S(=O)(=O)c2ccc3c(c2)OCCO3)CCN1S(=O)(=O)c1c(F)cccc1F	-13	1	-2	2%	39*	-1
CC(C)(C)c1ccc(C(=O)NNC(=O)CCc2ccccc2)cc1	x	x	x	0%	x	x
O=C(CCCOc1ccccc1)Nc1cccc([N+](=O)[O-])c1	-5	1	-2	-7%	0	1
CCO[C@@H]1OC(C(N)=O)=C[C@H](C(C)(C)C)[C@H]1CCCO	x	x	x	-3%	x	x
O=C1CN(C(=O)COc2ccccc2)CCN1	-9	2	0	-5%	-4	-1
CC(=O)c1ccc(NC(=O)N2CCN(c3ccc(C)cc3)C(C)C2)cc1 (stereo unspecified)	-2	3	-2	7%	2	-1
